According to the supplement of paper PMC11732987, “Enantioselective OTUD7B fragment discovery through chemoproteomics screening and high-throughput optimisation” (Communications Chemistry, 2025):

Columns and labels:
Experiment in all cases: log2 ratio of Biotin-Ahx-Ub-VS probe labelling (fragment/DMSO); higher = less target engagement (more negative = stronger competition), active = hit call of the paper (q ≤ 0.05, log2 ratio ≤ -1)
Details in all cases: compound concentration: 200 uM; treatment time: 3 h
[1] = target: T1, USP42 (UniProt Q9H9J4)
T1 sequence (whole entry): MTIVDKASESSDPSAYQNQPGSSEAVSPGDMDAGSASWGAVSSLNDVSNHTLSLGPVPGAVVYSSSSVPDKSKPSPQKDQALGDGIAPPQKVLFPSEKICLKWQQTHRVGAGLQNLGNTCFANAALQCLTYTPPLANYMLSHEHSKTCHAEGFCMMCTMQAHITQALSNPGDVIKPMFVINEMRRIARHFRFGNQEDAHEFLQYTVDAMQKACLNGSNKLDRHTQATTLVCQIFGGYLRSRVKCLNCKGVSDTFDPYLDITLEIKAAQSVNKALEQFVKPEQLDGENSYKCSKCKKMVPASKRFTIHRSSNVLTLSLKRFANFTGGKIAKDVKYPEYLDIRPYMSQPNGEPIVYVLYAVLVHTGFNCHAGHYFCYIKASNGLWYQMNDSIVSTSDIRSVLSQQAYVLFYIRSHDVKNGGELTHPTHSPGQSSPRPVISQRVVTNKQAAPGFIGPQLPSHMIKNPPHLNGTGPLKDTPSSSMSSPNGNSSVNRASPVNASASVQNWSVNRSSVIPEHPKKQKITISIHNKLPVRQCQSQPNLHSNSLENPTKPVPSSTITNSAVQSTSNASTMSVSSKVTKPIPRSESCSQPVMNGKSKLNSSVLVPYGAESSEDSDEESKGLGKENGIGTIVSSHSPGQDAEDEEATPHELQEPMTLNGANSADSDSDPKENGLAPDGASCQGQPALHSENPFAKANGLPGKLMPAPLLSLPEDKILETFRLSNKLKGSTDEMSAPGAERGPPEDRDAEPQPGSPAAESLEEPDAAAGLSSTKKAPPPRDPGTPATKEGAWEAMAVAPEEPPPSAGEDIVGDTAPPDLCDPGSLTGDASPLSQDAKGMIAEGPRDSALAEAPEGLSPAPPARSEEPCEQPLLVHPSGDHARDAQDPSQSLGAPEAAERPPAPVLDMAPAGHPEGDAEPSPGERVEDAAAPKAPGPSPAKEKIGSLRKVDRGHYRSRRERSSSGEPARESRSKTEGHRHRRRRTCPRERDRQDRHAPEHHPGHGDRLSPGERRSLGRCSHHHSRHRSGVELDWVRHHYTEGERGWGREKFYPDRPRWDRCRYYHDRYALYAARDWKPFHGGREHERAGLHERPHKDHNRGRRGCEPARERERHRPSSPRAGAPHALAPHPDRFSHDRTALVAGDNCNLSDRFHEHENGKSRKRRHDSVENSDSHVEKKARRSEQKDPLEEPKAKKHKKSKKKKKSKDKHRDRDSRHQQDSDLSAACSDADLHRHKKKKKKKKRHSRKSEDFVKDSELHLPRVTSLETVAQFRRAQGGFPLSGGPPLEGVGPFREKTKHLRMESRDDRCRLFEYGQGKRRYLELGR
Summary of the method: (§1)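 Labelled DUBs from HEK293T lysate were NeutrAvidin-enriched, digested with LysC and trypsin, and run by diaPASEF LC-MS/MS. Before that, each 495 µg sample in Tris/CHAPS/IGEPAL buffer with protease inhibitors was treated in triplicate with fragment at 200 µM or vehicle for 3 h, then with Biotin-Ahx-Ub-VS at 0.5 µM final for 1 h. Values are average log2 ratios of fragment over vehicle by unpaired t-test, based on global-median-normalised Spectronaut label-free quantities from proteins with ≥2 unique peptides.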

[2] = target: USP46 (UniProt P62068)
Summary of the method: as §1

[3] = target: T2, USP47 (UniProt Q96K76)
T2 sequence (whole entry): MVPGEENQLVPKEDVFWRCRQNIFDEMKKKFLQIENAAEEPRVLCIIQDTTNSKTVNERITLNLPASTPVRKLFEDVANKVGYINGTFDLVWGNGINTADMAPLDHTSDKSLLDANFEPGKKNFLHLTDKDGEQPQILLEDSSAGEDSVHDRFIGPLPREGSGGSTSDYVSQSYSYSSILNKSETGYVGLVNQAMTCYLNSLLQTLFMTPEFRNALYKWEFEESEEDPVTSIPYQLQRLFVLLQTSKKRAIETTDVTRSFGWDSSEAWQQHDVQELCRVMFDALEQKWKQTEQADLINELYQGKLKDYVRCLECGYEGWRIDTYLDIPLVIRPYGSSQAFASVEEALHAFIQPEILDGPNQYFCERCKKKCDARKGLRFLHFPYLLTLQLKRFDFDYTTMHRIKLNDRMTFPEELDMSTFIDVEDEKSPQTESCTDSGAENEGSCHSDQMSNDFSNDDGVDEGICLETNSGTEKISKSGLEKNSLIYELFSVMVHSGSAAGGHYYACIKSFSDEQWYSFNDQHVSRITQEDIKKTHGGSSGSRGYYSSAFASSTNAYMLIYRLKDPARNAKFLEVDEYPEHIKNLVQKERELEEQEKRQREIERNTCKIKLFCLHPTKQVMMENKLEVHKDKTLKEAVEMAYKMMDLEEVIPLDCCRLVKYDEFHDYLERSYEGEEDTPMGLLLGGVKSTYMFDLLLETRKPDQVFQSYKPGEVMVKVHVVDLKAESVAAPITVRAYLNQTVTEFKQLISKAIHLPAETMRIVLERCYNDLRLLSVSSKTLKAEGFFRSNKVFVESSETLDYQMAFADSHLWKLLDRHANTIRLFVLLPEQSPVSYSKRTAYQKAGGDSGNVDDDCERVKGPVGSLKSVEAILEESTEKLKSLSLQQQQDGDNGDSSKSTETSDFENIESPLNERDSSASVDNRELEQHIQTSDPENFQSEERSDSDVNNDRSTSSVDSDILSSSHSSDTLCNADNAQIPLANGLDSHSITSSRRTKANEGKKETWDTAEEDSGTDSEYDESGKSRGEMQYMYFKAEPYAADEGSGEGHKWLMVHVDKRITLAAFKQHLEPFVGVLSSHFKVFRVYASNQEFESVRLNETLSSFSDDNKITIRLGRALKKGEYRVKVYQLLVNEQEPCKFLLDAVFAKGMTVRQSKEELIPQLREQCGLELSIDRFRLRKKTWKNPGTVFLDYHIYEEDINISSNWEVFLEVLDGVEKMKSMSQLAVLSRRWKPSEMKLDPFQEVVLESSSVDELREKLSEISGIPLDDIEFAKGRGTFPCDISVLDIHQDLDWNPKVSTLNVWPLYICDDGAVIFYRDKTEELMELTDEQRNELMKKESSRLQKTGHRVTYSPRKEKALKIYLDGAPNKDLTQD
Summary of the method: as §1

[4] = target: T3, USP48 (UniProt Q86UV5)
T3 sequence (whole entry): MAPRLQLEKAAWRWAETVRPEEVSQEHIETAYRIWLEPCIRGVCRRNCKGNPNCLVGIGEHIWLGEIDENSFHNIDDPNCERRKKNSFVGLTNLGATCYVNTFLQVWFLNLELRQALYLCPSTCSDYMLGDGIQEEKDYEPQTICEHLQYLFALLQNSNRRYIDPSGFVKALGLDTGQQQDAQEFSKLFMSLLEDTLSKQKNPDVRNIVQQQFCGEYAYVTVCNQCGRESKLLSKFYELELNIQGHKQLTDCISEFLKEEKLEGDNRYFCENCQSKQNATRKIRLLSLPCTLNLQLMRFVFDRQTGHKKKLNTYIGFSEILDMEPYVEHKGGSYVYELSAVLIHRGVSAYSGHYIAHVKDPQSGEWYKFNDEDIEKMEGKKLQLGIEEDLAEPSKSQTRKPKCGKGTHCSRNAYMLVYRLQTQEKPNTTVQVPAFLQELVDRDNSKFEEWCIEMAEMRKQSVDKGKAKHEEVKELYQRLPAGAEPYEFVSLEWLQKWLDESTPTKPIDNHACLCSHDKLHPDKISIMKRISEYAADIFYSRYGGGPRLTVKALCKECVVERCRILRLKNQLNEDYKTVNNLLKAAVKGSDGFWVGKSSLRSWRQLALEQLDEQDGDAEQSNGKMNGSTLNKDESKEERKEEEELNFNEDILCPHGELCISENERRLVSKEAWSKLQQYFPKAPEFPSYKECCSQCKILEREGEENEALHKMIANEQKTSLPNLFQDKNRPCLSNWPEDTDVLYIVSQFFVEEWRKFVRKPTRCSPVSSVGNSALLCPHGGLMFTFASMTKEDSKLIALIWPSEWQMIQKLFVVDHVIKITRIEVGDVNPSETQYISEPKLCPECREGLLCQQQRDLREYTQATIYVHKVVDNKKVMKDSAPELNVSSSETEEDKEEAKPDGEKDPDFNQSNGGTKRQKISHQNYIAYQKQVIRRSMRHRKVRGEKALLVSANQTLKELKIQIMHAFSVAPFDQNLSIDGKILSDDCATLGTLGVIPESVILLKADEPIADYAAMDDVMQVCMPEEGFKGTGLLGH
Summary of the method: as §1

[5] = target: T4, USP5 (UniProt P45974)
T4 sequence (whole entry): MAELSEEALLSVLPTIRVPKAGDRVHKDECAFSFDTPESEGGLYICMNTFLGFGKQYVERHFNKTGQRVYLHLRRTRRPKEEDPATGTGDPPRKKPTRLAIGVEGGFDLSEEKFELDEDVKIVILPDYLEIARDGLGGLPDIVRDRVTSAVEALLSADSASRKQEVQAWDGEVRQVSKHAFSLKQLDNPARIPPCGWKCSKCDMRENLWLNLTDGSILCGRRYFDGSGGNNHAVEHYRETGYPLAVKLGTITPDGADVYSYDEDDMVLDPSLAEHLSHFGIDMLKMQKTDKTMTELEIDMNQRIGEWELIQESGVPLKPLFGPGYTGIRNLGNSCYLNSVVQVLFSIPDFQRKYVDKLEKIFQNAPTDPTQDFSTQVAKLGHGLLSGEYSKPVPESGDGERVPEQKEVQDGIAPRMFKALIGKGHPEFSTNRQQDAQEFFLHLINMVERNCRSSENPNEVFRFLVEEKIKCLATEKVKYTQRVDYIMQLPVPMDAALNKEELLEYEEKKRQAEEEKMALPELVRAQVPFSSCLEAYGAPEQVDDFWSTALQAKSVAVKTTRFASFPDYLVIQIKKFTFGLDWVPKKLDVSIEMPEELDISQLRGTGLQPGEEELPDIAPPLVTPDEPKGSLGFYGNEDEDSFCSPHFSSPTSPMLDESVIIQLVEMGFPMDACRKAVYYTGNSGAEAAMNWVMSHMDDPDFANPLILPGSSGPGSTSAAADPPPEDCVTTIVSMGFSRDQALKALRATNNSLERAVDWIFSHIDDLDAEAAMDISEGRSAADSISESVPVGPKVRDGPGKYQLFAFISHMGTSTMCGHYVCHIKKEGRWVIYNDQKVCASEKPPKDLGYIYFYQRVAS
Summary of the method: as §1

[6] = target: USP54 (UniProt Q70EL1)
Summary of the method: as §1

[7] = target: USP7 (UniProt Q93009)
Summary of the method: as §1

[8] = target: T5, USP8 (UniProt P40818)
T5 sequence (whole entry): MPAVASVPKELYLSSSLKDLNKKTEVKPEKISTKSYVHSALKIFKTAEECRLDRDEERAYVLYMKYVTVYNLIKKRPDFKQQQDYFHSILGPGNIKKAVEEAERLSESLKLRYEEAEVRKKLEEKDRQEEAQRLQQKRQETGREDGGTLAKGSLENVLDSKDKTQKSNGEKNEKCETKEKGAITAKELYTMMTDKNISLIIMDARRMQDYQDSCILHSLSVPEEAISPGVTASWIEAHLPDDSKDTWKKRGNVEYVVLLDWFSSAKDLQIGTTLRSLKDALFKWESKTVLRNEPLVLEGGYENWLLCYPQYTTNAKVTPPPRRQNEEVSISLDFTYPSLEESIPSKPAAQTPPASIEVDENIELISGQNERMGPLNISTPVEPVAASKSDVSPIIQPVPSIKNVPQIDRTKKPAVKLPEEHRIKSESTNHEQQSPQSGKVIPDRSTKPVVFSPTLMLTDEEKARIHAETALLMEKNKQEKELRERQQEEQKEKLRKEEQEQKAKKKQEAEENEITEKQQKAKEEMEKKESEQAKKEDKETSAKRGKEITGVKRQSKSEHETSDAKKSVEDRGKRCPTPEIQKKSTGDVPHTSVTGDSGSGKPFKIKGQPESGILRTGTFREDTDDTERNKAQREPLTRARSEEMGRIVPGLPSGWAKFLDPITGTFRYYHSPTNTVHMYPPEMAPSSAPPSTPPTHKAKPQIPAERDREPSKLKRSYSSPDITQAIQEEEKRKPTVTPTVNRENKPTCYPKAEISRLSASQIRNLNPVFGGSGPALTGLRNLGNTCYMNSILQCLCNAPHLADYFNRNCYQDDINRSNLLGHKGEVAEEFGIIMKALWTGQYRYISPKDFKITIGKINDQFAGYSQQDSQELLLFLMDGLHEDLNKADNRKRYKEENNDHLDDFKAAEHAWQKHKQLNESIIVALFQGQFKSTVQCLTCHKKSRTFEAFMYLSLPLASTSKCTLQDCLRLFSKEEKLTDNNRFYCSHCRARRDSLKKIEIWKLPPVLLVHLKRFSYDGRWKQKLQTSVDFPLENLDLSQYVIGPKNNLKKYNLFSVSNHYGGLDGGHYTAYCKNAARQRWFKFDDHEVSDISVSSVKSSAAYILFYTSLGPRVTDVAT
Summary of the method: as §1

[9] = target: USP9X (UniProt Q93008)
Summary of the method: as §1

[10] = target: UniProt O00487
Summary of the method: as §1

Measured: log2 ratio of Biotin-Ahx-Ub-VS probe labelling

Chain of UniProt O00487 (O00487 whole entry): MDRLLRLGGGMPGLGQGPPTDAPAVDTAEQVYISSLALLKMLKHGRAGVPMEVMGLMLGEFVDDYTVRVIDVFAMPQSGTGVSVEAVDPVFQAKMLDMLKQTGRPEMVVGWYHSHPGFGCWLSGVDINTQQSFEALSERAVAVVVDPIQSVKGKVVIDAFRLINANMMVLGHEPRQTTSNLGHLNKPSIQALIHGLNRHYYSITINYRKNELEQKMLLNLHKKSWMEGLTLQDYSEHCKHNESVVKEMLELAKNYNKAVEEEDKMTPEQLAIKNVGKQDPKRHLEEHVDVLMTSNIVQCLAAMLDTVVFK
Chain of USP54 (Q70EL1 whole entry): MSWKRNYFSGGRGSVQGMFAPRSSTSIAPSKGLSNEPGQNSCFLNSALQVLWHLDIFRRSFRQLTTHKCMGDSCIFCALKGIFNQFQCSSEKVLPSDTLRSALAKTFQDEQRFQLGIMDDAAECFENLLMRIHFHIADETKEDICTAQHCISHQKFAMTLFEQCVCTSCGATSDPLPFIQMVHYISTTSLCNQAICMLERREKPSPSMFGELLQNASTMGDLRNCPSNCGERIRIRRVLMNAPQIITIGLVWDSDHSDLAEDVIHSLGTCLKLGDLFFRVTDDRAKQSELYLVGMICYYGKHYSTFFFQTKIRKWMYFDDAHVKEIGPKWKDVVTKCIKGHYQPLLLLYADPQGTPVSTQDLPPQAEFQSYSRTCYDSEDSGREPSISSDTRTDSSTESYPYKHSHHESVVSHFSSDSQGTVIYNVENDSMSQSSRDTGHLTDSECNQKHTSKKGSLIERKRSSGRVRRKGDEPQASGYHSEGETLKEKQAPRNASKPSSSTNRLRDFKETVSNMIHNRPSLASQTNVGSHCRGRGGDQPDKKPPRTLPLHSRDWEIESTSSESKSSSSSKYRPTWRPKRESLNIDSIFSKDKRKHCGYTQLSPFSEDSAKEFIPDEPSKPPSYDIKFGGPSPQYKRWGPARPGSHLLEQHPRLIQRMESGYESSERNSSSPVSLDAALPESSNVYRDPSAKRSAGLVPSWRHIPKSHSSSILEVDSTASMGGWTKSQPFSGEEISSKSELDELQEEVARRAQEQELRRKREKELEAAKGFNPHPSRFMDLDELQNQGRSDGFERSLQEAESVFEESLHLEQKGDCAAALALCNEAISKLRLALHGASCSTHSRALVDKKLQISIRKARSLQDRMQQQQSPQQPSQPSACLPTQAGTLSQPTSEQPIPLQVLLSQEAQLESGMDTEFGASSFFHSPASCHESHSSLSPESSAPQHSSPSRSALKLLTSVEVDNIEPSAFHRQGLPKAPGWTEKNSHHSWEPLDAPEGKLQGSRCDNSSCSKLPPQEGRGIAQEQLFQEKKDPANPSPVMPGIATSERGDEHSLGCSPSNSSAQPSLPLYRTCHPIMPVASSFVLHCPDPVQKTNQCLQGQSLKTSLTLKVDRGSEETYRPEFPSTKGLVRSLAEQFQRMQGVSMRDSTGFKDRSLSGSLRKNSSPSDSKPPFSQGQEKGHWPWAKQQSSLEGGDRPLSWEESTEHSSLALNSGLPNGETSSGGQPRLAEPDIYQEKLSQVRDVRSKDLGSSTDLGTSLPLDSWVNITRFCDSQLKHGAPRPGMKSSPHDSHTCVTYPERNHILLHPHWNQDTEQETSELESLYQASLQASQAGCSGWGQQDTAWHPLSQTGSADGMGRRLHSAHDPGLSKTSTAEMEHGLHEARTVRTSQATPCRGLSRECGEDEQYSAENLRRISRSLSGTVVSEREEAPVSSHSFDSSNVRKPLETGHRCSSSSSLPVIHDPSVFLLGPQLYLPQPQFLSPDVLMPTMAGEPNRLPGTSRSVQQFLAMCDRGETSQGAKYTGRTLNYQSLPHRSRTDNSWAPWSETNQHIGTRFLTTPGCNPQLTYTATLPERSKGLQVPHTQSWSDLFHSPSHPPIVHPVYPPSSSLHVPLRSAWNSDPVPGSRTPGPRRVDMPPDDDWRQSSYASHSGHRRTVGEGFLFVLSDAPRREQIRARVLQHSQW
Chain of USP7 (Q93009 whole entry, looked up): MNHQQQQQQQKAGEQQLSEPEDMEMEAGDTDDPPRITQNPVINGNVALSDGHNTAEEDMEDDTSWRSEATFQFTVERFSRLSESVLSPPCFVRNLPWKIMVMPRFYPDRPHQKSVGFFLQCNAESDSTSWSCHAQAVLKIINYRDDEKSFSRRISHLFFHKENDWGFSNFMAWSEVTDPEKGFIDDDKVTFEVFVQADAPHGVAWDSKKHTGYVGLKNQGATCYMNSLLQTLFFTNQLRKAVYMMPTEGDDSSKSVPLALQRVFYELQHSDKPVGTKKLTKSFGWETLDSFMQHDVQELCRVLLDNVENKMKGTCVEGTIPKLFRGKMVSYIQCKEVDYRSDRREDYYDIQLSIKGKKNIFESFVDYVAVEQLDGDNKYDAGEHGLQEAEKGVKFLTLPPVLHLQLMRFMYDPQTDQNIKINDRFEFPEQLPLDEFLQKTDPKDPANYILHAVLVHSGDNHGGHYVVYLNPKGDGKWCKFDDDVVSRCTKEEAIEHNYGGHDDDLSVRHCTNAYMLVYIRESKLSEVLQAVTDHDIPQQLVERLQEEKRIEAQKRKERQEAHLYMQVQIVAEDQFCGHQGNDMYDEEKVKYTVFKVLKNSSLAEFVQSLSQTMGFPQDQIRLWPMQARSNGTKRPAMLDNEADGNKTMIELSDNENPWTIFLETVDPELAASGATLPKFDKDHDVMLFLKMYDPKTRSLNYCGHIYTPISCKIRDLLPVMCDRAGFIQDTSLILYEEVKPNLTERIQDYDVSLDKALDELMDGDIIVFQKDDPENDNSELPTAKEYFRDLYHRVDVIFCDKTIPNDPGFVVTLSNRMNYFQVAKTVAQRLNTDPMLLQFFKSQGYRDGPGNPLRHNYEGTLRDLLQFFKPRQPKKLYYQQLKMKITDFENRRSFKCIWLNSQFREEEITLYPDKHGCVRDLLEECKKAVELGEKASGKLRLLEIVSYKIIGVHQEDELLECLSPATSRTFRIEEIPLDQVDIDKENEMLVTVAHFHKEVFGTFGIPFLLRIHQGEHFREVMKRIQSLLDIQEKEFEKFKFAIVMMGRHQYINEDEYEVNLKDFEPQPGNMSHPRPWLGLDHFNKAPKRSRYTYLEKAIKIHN
Chain of USP46 (P62068 whole entry): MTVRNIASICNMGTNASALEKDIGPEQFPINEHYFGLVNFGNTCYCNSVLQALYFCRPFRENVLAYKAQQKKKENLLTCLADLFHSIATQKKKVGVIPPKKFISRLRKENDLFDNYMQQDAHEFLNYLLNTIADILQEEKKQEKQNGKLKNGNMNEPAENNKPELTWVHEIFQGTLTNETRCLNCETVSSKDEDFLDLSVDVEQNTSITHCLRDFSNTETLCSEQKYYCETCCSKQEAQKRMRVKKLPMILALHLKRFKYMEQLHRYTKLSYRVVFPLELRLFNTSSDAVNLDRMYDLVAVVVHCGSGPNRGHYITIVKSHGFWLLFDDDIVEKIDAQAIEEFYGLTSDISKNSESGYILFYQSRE

Cc1ccc(CC(NC(=O)CCl)c2ccccn2)cc1.Cl (stereo not given)
inactive: [1] -0.109 | [2] 0.168 | [3] 0.0361 | [4] 0.0528 | [5] -0.125 | [6] 0.195 | [7] -0.0773 | [8] 0.0199 | [9] 0.139 | [10] 0.244
